A short description of assay [1]: qHTS assay to identify small molecule agonists of the vitamin D receptor (VDR) signaling pathway - cell viability counter screen (AID 743224). Note: nearly all actives have a fitted effect of over 50% in size. Note: potency is the fitted concentration of half-maximal effect. Put shortly:
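Cells: VDR-bla, 2,000/well, settled 4 h. Treatment: compounds in DMSO, 16 h, 37C/5% CO2. Readout: CellTiter-Glo luminescence after 30 min RT.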
For orientation: In qHTS, concentration-response curves come from the screen itself.

Assay [2] in a line: qHTS assay to identify small molecule antagonists of the vitamin D receptor (VDR) signaling pathway - cell viability counter screen (AID 743225). Note: nearly all actives have a fitted effect of over 50% in size. The method, boiled down: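 Parallel cytotoxicity test: VDR-UAS-bla HEK 293T, 3 nM (final) 1-alpha,25-dihydroxyvitamin D3 with test compound, 16 h, 37C. Endpoint is CellTiter-Glo luminescence in the same wells.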
Assay [3] can be described thus: qHTS assay to identify small molecule agonists of the NFkB signaling pathway (AID 1159509; active = well fitted curve in the direction sought with a large enough effect in the signal ratio in the repeat runs, not every such curve was filed as active; the % refers to the signal ratio; note: series mostly up to about 61 µM). Put shortly:
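Pathway activation was measured in ME-180 cells stably expressing beta-lactamase under NF-kB response element control. Substrate cleavage was read as the 460/530 nm emission shift after 5 hr compound incubation.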

Assay [4] in a line: qHTS assay to identify small molecule agonists of the NFkB signaling pathway - cell viability counter screen (AID 1159515; calls by dose curve; note: series mostly up to about 61 µM; nearly all actives have a fitted effect of over 55% in size). Put shortly:
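Cells are seeded (2,000 NFkB-bla ME-180 per well), rested overnight, and dosed with DMSO-dissolved compounds for 5 hr at 37 C. Viability is then read by CellTiter-Glo luminescence after 30 min at room temperature.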

Assay [5] in a line: qHTS assay to identify small molecule agonists of the endoplasmic reticulum stress response signaling pathway (AID 1159516; active = well fitted activation curve with a large enough effect in the signal ratio in the repeat runs, not every such curve was filed as active; the % refers to the signal ratio). The method, boiled down: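 Cells are seeded at 1,500 per well and incubated overnight. Compounds in DMSO are added for 5 hr at 37 C, then beta-lactamase FRET substrate for 2 hr at room temperature, and fluorescence at 460 and 530 nm is measured.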
A short description of assay [6]: qHTS assay to identify small molecule agonists of the endoplasmic reticulum stress response signaling pathway - cell viability counter screen (AID 1159517; calls by dose curve; note: nearly all actives have a fitted effect of over 50% in size; note: potency is the fitted concentration of half-maximal effect). The method, boiled down:
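In parallel with the ESRE reporter read, cytotoxicity was scored by CellTiter-Glo luminescence (30 min, room temperature) on HeLa ESRE-bla cells dosed for 5 hr.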

The nature of assay [7]: qHTS assay to identify small molecule antagonists of the retinoid-related orphan receptor gamma (ROR-gamma) signaling pathway - cell viability counter screen (AID 1159520). Note: nearly all actives have a fitted effect of over 50% in size. Put shortly:
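Tet-on ROR gamma CHO cells were given compounds for 2 hr, then doxycycline hyclate at 1 uM final, and incubated 16 hr at 37 C. Viability was measured as ATP content by CellTiter-Glo luminescence.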

The target in assay [8] is Nuclear receptor ROR-gamma (Homo sapiens) (UniProt P51449). The assay is described as follows: qHTS assay to identify small molecule antagonists of the retinoid-related orphan receptor gamma (ROR-gamma) signaling pathway (AID 1159521; note: nearly all actives have a fitted effect of over 50% in size; note: potency is the fitted concentration of half-maximal effect). Put shortly:
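Decreased RORE-driven luciferase luminescence indicates antagonism. Tet-on RORγ CHO cells received compound, then 1 uM final doxycycline 2 h later; signal read after 16 h incubation.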

Assay [9] can be described thus: qHTS assay to identify small molecule agonists of the AP-1 signaling pathway - cell viability counter screen (AID 1159525; calls by dose curve; note: nearly all actives have a fitted effect of over 55% in size). Put shortly:
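Same-well cytotoxicity counter screen of the Tox21 10K library in ME-180 cells. The readout is ATP-dependent luminescence after 5 h compound treatment. Data are normalised to DMSO and tetra n-octyl ammonium bromide controls.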

The nature of assay [10]: qHTS assay to identify small molecule agonists of the RXR signaling pathway - cell viability counter screen (AID 1159529). Note: nearly all actives have a fitted effect of over 50% in size. Note: potency is the fitted concentration of half-maximal effect. Put shortly:
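In this parallel viability measure, GeneBLAzer RXR-alpha HEK 293T cells (2% charcoal-stripped FBS) were given a 5 hr preincubation, treated with compounds 16 hr at 37 C, and read by CellTiter-Glo luminescence.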

Assay [11] is described as follows: qHTS assay to identify small molecule antagonists of the retinoid acid receptor (RAR) signaling pathway - cell viability counter screen (AID 1159551). Note: nearly all actives have a fitted effect of over 35% in size. The method, boiled down:
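Cells (C3RL4) are plated, incubated overnight, dosed with compound in DMSO, then given retinol at 1 uM final. After 6 h at 37 C, CellTiter-Glo is added and luminescence read following 30 min at room temperature.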

A short description of assay [12]: qHTS assay to identify small molecule antagonists of the retinoic acid receptor (RAR) signaling pathway (AID 1159552; note: nearly all actives have a fitted effect of over 50% in size; note: potency is the fitted concentration of half-maximal effect). Put shortly: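 C3RL4 RARE-luc cells, overnight plating; retinol 1 uM final added right after compound; 6 hr 37 C; luciferase read at 30 min RT.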
Assay [13] in a line: qHTS assay to identify small molecule agonists of the retinoic acid receptor (RAR) signaling pathway (AID 1159553). Note: potency is the fitted concentration of half-maximal effect. The method, boiled down:
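Seed C3RL4 reporter cells at 1,000 per well and incubate overnight at 37 C. Add compounds in DMSO, incubate 6 hr. Add luciferase reagent, wait 30 min at room temperature, read luminescence.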

Assay [14] can be described thus: qHTS assay to identify small molecule agonists of the AP-1 signaling pathway (AID 1159526; calls by dose curve).
In assay [15] the target is Retinoic acid receptor RXR-alpha (Homo sapiens) (UniProt P19793). The assay is described as follows: qHTS assay to identify small molecule agonists of the RXR signaling pathway (AID 1159527; calls by dose curve; note: nearly all actives have a fitted effect of over 35% in size; note: potency is the fitted concentration of half-maximal effect). The method, boiled down: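 16 hr incubation of compound-treated RXR-alpha-UAS-bla HEK 293T cells (2% charcoal-stripped FBS, 37 C) preceded a 2 hr room-temperature LiveBLAzer FRET substrate step and blue/green fluorescence measurement.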
Retinoic acid receptor RXR-alpha (Homo sapiens), sequence (P19793 whole entry, looked up): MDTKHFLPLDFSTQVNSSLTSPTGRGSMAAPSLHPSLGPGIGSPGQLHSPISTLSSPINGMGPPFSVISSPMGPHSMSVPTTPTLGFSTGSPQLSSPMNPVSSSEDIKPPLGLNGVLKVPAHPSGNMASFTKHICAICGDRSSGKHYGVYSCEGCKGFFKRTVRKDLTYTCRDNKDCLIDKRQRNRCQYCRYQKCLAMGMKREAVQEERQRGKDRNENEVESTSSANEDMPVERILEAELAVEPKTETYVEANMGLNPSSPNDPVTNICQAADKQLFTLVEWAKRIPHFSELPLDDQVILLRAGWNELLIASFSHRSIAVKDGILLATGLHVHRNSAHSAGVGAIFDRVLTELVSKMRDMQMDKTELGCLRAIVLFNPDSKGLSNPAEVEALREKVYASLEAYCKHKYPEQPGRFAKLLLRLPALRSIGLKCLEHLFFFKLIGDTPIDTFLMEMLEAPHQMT

The nature of assay [16]: qHTS assay to identify small molecule antagonists of the estrogen related receptor (ERR) signaling pathway - cell viability counter screen (AID 1224818). Note: series mostly up to about 46 µM. Put shortly:
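ERR cells, 2,000/well; 6 h settle at 37 C/5% CO2; compound pin transfer (DMSO); 17.5 h at 37 C; CellTiter-Fluor, 30 min, fluorescence read.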

Assay [17] in a line: qHTS assay to identify small molecule antagonists of the estrogen related receptor (ERR) signaling pathway (AID 1224819). The method, boiled down: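 qHTS in ERR cells, 2,000/well, 1536 format. Cpd (DMSO) added after 6 h settle, 18 h 37 C. One-Glo luminescence, 30 min RT.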
Assay [18] is described as follows: qHTS assay to identify small molecule agonists of the estrogen related receptor (ERR) signaling pathway (AID 1224820). Put shortly:
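An ERR cell line provided by NTP was seeded at 2,000 cells per well and allowed to settle for 6 h before compounds in DMSO were added. After 18 h at 37 C, luciferase activity was measured by One-Glo luminescence.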

A short description of assay [19]: qHTS assay to identify small molecule antagonists of the estrogen related receptor signaling pathway with the pleiotropic PPARgamma coactivator (PGC) cell viability counter screen (AID 1224822;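 note: series mostly up to about 46 µM; viability read after 17.5 h compound exposure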). The method, boiled down:
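Multiplexed viability counter screen run in PGC/ERR cells treated with compounds for 17.5 h at 37 C; live-cell protease signal measured by CellTiter-Fluor fluorescence.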

Experimental findings from PubChem BioAssay (Tox21) are described below.

Several values for one entry are separate records, joined by “and”; a condition that tells them apart may be missing. Equal entries are not always repeated. Results filed as inconclusive are left out. More than one record can exist for a structure, and the calls need not agree. Activity calls are given as the source filed them. Unless noted, calls come from the whole dose curve; as a rule, active = well fitted curve in the direction sought with a large enough effect in the repeat runs; inconclusive = weak or mixed curves; inactive = no such curve, though single readings can be large; an effect the other way counts as inactive or inconclusive.

As for `O=C1OC(c2ccc(O)cc2)(c2ccc(O)cc2)c2ccccc21`, the Potency is 48.7 µM (active) and inactive in assay [1]; 8.57 µM (active) and inactive in assay [8]; 19.4 µM (active) and inactive in [10]; 48.6 µM (active) and inactive in assay [12]. The molecule was classed as inactive in assay [2], in [3], in assay [4], in assay [5], in [7] and in assay [9]. Moreover, the call in assay [11] was inactive. Further, the Potency entry in assay [6] and in [13] was “inactive” throughout.
In the case of `Nc1ccc(N=Nc2ccccc2)c(N)n1`, the Potency result in assay [1], in assay [6], in [8], in [14], in assay [15] and in [10] was “inactive” each time. Further, in assay [12], the Potency result is “inactive”. For the same molecule, the call in assay [2], in assay [3], in assay [4], in assay [7], in assay [9] and in assay [11] was inactive. Further, in [13], the Potency is 1.23 µM (active) and 969 nM (active) and 2.37 µM (active).
For the molecule `O=C(O)CN(CC(=O)O)CC(=O)O`, the Potency entry in [1], in [6], in assay [8], in assay [14], in [15] and in assay [10] was “inactive” in each case. In addition, the Potency entry in assay [12] and in assay [13] was “inactive” in each case. Further, the result in [2], in assay [3], in [4], in assay [5], in assay [7] and in [9] was inactive.
In the case of `C/C=C/c1ccc(O)c(OC)c1`, the Potency entry in assay [1], in assay [6], in assay [8], in [14], in assay [15] and in assay [10] was “inactive” throughout. Also, the Potency result in assay [12] and in assay [13] was “inactive” throughout. For the same molecule, the call in assay [2], in [4], in assay [5], in [7], in assay [9] and in assay [11] was inactive.
`C[C@]12CC[C@@H]3c4ccc(O)cc4C[C@@H](CCCCCCCCCS(=O)CCCC(F)(F)C(F)(F)F)[C@H]3[C@@H]1CC[C@@H]2O` (stereo not given in full): the Potency entry in [1], in [6], in assay [14], in assay [15], in assay [10] and in [12] was “inactive” in each case. In addition, in assay [13], the Potency entry was “inactive”. Besides, the outcome in [2], in assay [3], in [4], in assay [5], in assay [7] and in assay [9] was inactive. Besides, the result in assay [16], in [18] and in assay [19] was inactive. For the same molecule, the Potency in assay [17] is 7.22 µM (active).
As for `C[C@]12C=CC(=O)C=C1CC[C@@H]1[C@@H]2C(=O)C[C@@]2(C)[C@H]1CC[C@]2(O)C(=O)CO`, the Potency result in assay [1], in assay [6], in assay [8], in assay [14], in assay [15] and in assay [10] was “inactive” throughout. The Potency entry in assay [12] and in assay [13] was “inactive” throughout. In addition, the call in assay [2], in assay [3], in assay [4], in assay [5], in assay [7] and in [9] was inactive.
Take `CC(C)=CCC/C(C)=C/CO`: the Potency result in [1], in assay [6], in assay [8], in assay [14], in assay [15] and in assay [10] was “inactive” in each case. Moreover, the outcome in assay [2], in assay [4], in [5], in assay [7], in [9] and in assay [11] was inactive.
On to `C[C@]12CC[C@@H]3c4ccc(O)cc4CC[C@H]3[C@@H]1CCC2=O`, for which the Potency result in [1], in assay [6], in assay [14], in assay [15] and in assay [10] was “inactive” throughout. The molecule was called inactive in assay [2], in [3], in assay [4], in assay [5], in assay [7] and in assay [9]. Also, the molecule was classed as inactive in assay [16] and in assay [19].
As to `C#C[C@]1(O)CC[C@H]2[C@@H]3CCC4=CC(=O)CC[C@@H]4[C@H]3CC[C@@]21CC`, the Potency entry in [1], in assay [6], in assay [14], in assay [15] and in assay [10] was “inactive” in each case. Moreover, the result in assay [2], in [3], in [4], in assay [5], in [7] and in assay [9] was inactive. Moreover, the Potency in [8] was 48.6 µM (active) and inactive.
For `NCCNc1cccc2ccccc12`, the Potency entry in assay [1], in assay [6], in [14], in assay [15] and in assay [10] was “inactive” in each case. The call in assay [2], in assay [3], in assay [4], in assay [5], in assay [7] and in [9] was inactive. Further, the result in assay [11] was inactive. Besides, the Potency in assay [12] was 30.6 µM (active) and 23.7 µM (active).
Turning to `OCCCc1ccccc1`, the Potency result in assay [1], in [6], in [8], in assay [14], in assay [15] and in assay [10] was “inactive” throughout. For the same molecule, the Potency entry in assay [12] and in assay [13] was “inactive” each time. Besides, the molecule was classed as inactive in [2], in [3], in assay [4], in [5], in assay [7] and in assay [9].
Consider `CC1=C(/C=C/C(C)=C/C=C/C(C)=C/C(=O)O)C(C)(C)CCC1`, for which the Potency result in [1], in [8], in assay [14], in assay [10] and in assay [12] was “inactive” throughout. Further, the molecule was classed as inactive in assay [2], in assay [3], in assay [4], in [5], in assay [7] and in assay [9]. For the same molecule, the call in assay [11], in assay [16] and in assay [19] was inactive. The Potency in assay [6] is 43.7 µM (active); in assay [13], 19.4 nM (active) and 9.7 nM (active) and 84.1 nM (active).
Consider `COc1ccc(O)cc1`, for which the Potency entry in assay [1], in assay [6], in assay [14], in assay [15] and in assay [10] was “inactive” in each case. The molecule was classed as inactive in [2], in assay [3], in assay [4], in assay [5], in assay [7] and in [9]. Also, the molecule was classed as inactive in assay [11].
Take `CC1(C)O[C@@H]2[C@@H](CO[C@@]3(COS(N)(=O)=O)OC(C)(C)O[C@@H]23)O1`: the Potency entry in [1], in assay [6], in [8], in assay [14], in assay [10] and in assay [12] was “inactive” throughout. In assay [13], the Potency entry was “inactive”. For the same molecule, the outcome in assay [2], in [3], in assay [4], in assay [5], in assay [7] and in assay [9] was inactive. Also, the Potency in [15] is 17.4 µM (active) and inactive.
Turning to `Oc1cccc(O)c1`, the Potency result in assay [1], in [6], in [8], in [14], in assay [10] and in [12] was “inactive” each time. Further, the Potency result in [13] was “inactive”. Further, the call in [2], in [3], in assay [4], in [5], in [7] and in assay [9] was inactive.
